Bioassay records as filed in PubChem.
D1 PAM: enhances dopamine response at the human D1 receptor | P21728 | 360,000 compounds, 0.036% hits | HEK293 TREx D1 cells, calcium flux, dopamine EC20 potentiation | potentiation, % at 10 µM; in the data active = potentiation above about 30%; also: 0% is about no effect
Target sequence (P21728 whole entry, looked up): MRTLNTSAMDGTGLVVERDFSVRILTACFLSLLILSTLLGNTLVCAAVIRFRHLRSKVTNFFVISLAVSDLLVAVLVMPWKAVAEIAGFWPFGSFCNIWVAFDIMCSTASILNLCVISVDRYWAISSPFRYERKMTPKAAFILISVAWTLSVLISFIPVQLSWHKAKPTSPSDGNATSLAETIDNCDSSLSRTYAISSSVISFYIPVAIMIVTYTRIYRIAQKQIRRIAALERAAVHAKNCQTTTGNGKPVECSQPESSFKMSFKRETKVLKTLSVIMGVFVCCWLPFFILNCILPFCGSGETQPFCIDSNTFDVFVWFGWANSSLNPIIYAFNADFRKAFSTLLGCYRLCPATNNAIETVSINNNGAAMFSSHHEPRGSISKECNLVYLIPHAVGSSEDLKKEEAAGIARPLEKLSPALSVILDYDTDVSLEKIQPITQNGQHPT
TRHR PAM: allosteric enhancers of human TRH receptor | P34981 | TRHR cells, fluo-8 calcium fluorescence, EC20 TRH enhancement | enhancement, % at 2 µM | 360,000 compounds, 0.66% hits; in the data active = enhancement above about 30%; also: 0% is about no effect
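TRHR-expressing cells loaded with fluo-8 calcium dye were read kinetically (ex 480/em 530) during compound addition, then stimulated with an EC20 of TRH (10 nM final). Enhancement of the Gq-mediated intracellular calcium response was scored.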
D1 ag: agonists of human D1 dopamine receptor. P21728. HEK293 T-REx D1 cells, calcium flux, agonist mode. activation, % at 2 µM. 360,000 compounds, 1% hits; also: 0% is about no effect
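Tetracycline-induced HEK293 TREx D1 cells, force-coupled to calcium signalling, were dye-loaded with a no-wash calcium kit. Compound was pin-added after a 10 s baseline. Fluorescence was read kinetically at 1 cycle/s for 180 s, with calcium rises flagged as agonism.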
TRHR ag: activates the human TRH receptor; P34981; 360,000 compounds, 0.18% hits; TRHR cells, calcium flux fluo-8, FDSS agonist mode; activation, % at 2 µM; also: 0% is about no effect
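Read-out: compound-evoked intracellular calcium rise in TRHR cells, fluo-8 dye, kinetic FDSS fluorescence at 1 s/cycle following a 10-cycle baseline. Cells cultured overnight before dye loading (30 min–1.5 h, RT).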
D1 antag: human D1 dopamine receptor antagonism; AID 504652; activity change, negative = inhibition, % at 10 µM; HEK293 TREx D1 cells, calcium flux, dopamine EC80; active compounds read low; 360,000 compounds, 3.2% hits; in the data active = activity change below about -30%; also: % is scaled to controls: 0 for no effect and ±100 for the full control effect
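Cells carrying a force-coupled, tetracycline-inducible human D1 receptor report calcium flux. Each well gets a 10 s baseline, compound with 180 s monitoring, then an EC80 dopamine stimulus with a second 180 s kinetic read.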
Glioma ERSR ind: inducers of ER stress response in human glioma cells; U87-MG GRP78 promoter luciferase reporter, 16 h; Potency, µM, for inactives: at the highest dose activation, hits mostly activators; 420,000 compounds, 0.02% hits; active = well fitted activation curve with a large enough effect; also: potency is read from the fitted curve at half-maximal effect; series mostly up to about 76 µM; % of control where 0% means no effect; nearly all actives have a fitted effect of over 35% in size
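ERSR induction read as luciferase luminescence (Bright-Glo, 10 min at room temperature) in stably transfected human U87-MG glioma cells exposed to compounds for 16 h, using GRP78 as sensor.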
* = called active by the depositor. Hits are enriched below; roughly 4% of the tested compounds scored in any of these assays. Rule as the data show it, unless noted: active = activation above about 30%; inactive = the rest.

For CCNCc1cc(OCC)c(OCC(=O)NCCc2ccccc2)cc1Cl the results were D1 PAM -8.0, TRHR PAM 4.0, D1 ag 32.8*, TRHR ag -0.2, D1 antag -39.9* and Glioma ERSR ind -4.2%.
Screening Cc1cc(C(=O)CSc2cccc[n+]2[O-])c(C)n1-c1ccc(OC(F)F)cc1 returned D1 PAM -7.9, TRHR PAM 12.2, D1 ag 8.5, TRHR ag -1.1, D1 antag -40.2* and Glioma ERSR ind 2.5%.
COc1ccc(-c2nnn(CC(=O)N(Cc3ccco3)C(C(=O)NCC3CCCO3)c3ccco3)n2)cc1 (configuration not stated) was read as D1 PAM -5.4, TRHR PAM 0.2, D1 ag 0.4, TRHR ag -0.1, D1 antag 3.6 and Glioma ERSR ind -0.5%.
For COc1ccc(C(=O)NNC(=S)NC(=O)c2cccs2)cc1 the results were D1 PAM -0.8, TRHR PAM 16.9, D1 ag 13.4, TRHR ag 2.5, D1 antag -8.3 and Glioma ERSR ind 1.4%.
`COC(=O)CSc1nnc(-c2cnccn2)n1C` gave D1 PAM -0.3, TRHR PAM -0.6, D1 ag 1.1, TRHR ag -0.2, D1 antag 3.4 and Glioma ERSR ind -2.7%.
`CCOc1ccc(C(=O)Nc2cccc3ncccc23)cc1Cl` gave D1 PAM -6.5, TRHR PAM -9.0, D1 ag 4.7, TRHR ag 0.0, D1 antag -30.1* and Glioma ERSR ind -4.4%.
O=C(N/N=C/c1ccc(-c2ccccc2)o1)c1ccccc1O was read as D1 PAM -12.2, TRHR PAM -2.5, D1 ag 9.5, TRHR ag -0.9, D1 antag -31.6* and Glioma ERSR ind 6.7%.
For Cc1ccc(-c2nnc(Nc3ccccc3)c3ccccc23)cc1S(=O)(=O)NCC1CCCO1 (configuration not stated) the results were D1 PAM -0.2, TRHR PAM 5.7, D1 ag -0.1, TRHR ag 0.2, D1 antag 1.2 and Glioma ERSR ind -2.9%.
Screening COCCn1c(SCC(=O)N(C)c2ccccc2)nc2c([nH]c3ccccc32)c1=O returned D1 PAM 1.7, TRHR PAM -3.0, D1 ag -0.4, TRHR ag -0.7, D1 antag -21.3 and Glioma ERSR ind -4.5%.
Screening CCOc1ccccc1NC(=O)N1CCN(Cc2nc3ccc(C)cc3o2)CC1 returned D1 PAM -0.9, TRHR PAM -1.9, D1 ag -0.1, TRHR ag -0.7, D1 antag -17.8 and Glioma ERSR ind 0.9%.
`CCN1CCC[C@@H]1CNC(=O)c1cc(S(=O)(=O)CC)ccc1OC` gave Glioma ERSR ind -4.7%.
Screening CCn1c(SCC(=O)OC(C)C)nnc1-c1ccccc1 returned D1 PAM 3.7, TRHR PAM 7.5, D1 ag 3.6, TRHR ag 0.2, D1 antag -1.5 and Glioma ERSR ind -2.5%.
For CCOC(=O)CC(=O)CSc1nc(-c2cccnc2)cc(C)c1C#N the results were D1 PAM 5.0, TRHR PAM -7.7, D1 ag 2.8, TRHR ag 0.6, D1 antag -7.3 and Glioma ERSR ind 5.1%.
CC(=O)c1sc(-c2ccc(F)cc2)cc1NS(=O)(=O)c1ccccc1 was read as D1 PAM -4.5, TRHR PAM 4.1, D1 ag 2.6, TRHR ag -0.4, D1 antag -41.5* and Glioma ERSR ind -6.3%.
Screening O=C(CN1C(=O)c2ccccc2C1=O)NC1CCCCCC1 returned D1 PAM -7.8, TRHR PAM 32.7*, D1 ag -2.2, TRHR ag 0.4, D1 antag -2.2 and Glioma ERSR ind 2.4%.
Screening O=C(c1cccc(S(=O)(=O)N2CCOCC2)c1)N(Cc1ccco1)Cc1cccs1 returned D1 PAM -2.9, TRHR PAM 1.3, D1 ag 8.4, TRHR ag 0.5, D1 antag -55.7* and Glioma ERSR ind -3.4%.
For Cc1ccc(OC(C)C(=O)N(C)Cc2ccccc2)c([N+](=O)[O-])n1 (configuration not stated) the results were D1 PAM -14.6, TRHR PAM 39.2*, D1 ag 0.9, TRHR ag 1.8, D1 antag 17.2 and Glioma ERSR ind -5.5%.
CCn1nc(C)cc1C(=O)N1CCCC(C(=O)c2ccc3ccccc3c2)C1 (configuration not stated) was read as D1 PAM -1.1, TRHR PAM -12.6, D1 ag 0.1, TRHR ag -1.0, D1 antag -4.6 and Glioma ERSR ind -4.4%.
Screening Cc1cc(C)cc(-n2ncc3c2CCCC3NC(=O)c2cc(C)n(C)n2)c1 (configuration not stated) returned D1 PAM -7.3, TRHR PAM -1.2, D1 ag 13.7, TRHR ag -0.2, D1 antag -20.2 and Glioma ERSR ind 6.1%.
`CN(C)CCCn1c(=O)n(CCc2ccccc2)c(=O)c2c3c(sc21)CCCCC3` gave D1 PAM -4.3, TRHR PAM 4.5, D1 ag 2.0, TRHR ag 1.1, D1 antag 2.1 and Glioma ERSR ind -3.4%.
Screening COC(=O)c1scc(C)c1NC(=O)Nc1ccccc1 returned D1 PAM 4.5, TRHR PAM 2.6, D1 ag 1.4, TRHR ag -0.1, D1 antag 3.4 and Glioma ERSR ind -2.1%.
O=C(NC(NC(=S)N1CCOCC1)C(Cl)(Cl)Cl)c1ccc(Cl)cc1 (configuration not stated) was read as D1 PAM -10.4, TRHR PAM -3.3, D1 ag 18.1, TRHR ag 0.9, D1 antag -20.4 and Glioma ERSR ind -3.5%.
CN(c1ccccc1)S(=O)(=O)c1cccc(C(=O)Nc2ccc(N3CCOCC3)cc2)c1 was read as D1 PAM -4.5, TRHR PAM -0.3, D1 ag 7.3, TRHR ag -0.2, D1 antag -26.2 and Glioma ERSR ind -2.5%.
Screening N#CCCCC#Cc1ccc2c(c1)COc1c3ccccc3nn1-2 returned D1 PAM -5.7, TRHR PAM -3.8, D1 ag 3.2, TRHR ag 0.1, D1 antag -19.4 and Glioma ERSR ind -10.1%.
For CC(C)N1CCc2c(sc(NC(=O)c3ccc(S(=O)(=O)N(C)C4CCCCC4)cc3)c2C(N)=O)C1 the results were D1 PAM -0.8, TRHR PAM 0.2, D1 ag 65.7*, TRHR ag 22.9, D1 antag -15.4 and Glioma ERSR ind -4.0%.
For CN(Cc1cccs1)C(=O)c1cc(S(=O)(=O)N2CCOCC2)ccc1N1CCCC1 the results were D1 PAM 1.5, TRHR PAM 0.3, D1 ag 0.2, TRHR ag 0.2, D1 antag -31.4* and Glioma ERSR ind -2.9%.
CC(NC(=O)CN(C1CCCCC1)S(C)(=O)=O)c1ccccc1 (configuration not stated) was read as D1 PAM -2.3, TRHR PAM 3.0, D1 ag 0.5, TRHR ag -0.5, D1 antag 0.0 and Glioma ERSR ind -5.3%.
For CCc1ccc(CNc2ccc(N3CCN(C(C)=O)CC3)cc2)cc1 the results were D1 PAM -0.3, TRHR PAM 4.7, D1 ag 34.0*, TRHR ag 0.6, D1 antag -14.3 and Glioma ERSR ind 5.8%.
